This is a sample that favours compounds with a hit; in the whole collection about 28% have one here.
Plk1 PBD FP: inhibitors of human Plk1 polo box domain binding. P53350. Plk1 PBD phosphopeptide binding, fluorescence polarization. inhibition, %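 (tested at about 20 µM)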. hit rate 0.13% among 97,000. AID 693; in the data active = inhibition above about 34%, passing the limit was not always enough
CYP2C9 act: increases human cytochrome P450 2C9 activity | hit rate 1.4% among 96,000 | recombinant CYP2C9, luciferin-H conversion, luminescence; hits give high values; factor 1 = untreated enzyme, 0 = blocked | P11712 | activation factor at 5 µM;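 active = activation factor of 2 or more for CYP2C9 at a 5 µM dose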
CYP2C9 inh: inhibitors of human CYP2C9 | hit rate 20% among 96,000 | CYP2C9 Supersomes, luciferin-H conversion, luminescence | P11712 | inhibition, % at 5 µM;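 active = blocking of liver enzyme CYP2C9 beyond about 50% at 5 µM, limit read from the data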
CYP2C19 act: cytochrome P450 2C19 (human) activation. P33261. recombinant CYP2C19, luciferin-H EGE luminescence; hits give high values; 0 = fully inhibited enzyme, 1 = untreated enzyme. activation factor at 5 µM. 96,000 tested, under 10 active. AID 1025;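 active = activation factor of at least 2 at 5 µM in the primary screen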
Target sequence (P33261 whole entry, looked up): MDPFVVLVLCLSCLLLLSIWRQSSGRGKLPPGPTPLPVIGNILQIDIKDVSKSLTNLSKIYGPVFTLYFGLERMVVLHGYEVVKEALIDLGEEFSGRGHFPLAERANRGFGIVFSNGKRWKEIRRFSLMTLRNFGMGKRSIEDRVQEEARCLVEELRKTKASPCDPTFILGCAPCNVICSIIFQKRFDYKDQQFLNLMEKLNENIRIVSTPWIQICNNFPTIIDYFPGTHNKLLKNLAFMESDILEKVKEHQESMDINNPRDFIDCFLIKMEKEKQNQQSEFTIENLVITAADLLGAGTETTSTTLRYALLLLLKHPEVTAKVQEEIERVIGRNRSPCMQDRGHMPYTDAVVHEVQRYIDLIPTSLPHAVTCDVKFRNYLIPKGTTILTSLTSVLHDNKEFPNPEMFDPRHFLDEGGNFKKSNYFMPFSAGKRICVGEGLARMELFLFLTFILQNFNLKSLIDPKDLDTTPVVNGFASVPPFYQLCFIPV
CYP2C19 inhib: blocks human cytochrome P450 2C19 | P33261 | CYP2C19 Supersomes, luciferin-H EGE luminescence, 30 min | inhibition, % at 5 µM | hit rate 21% among 96,000 | AID 778;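 active = CYP2C19 inhibition above a set limit at 5 µM in the primary screen, cut at about 50% in these data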
PLK1 kinase inh: inhibitors of human PLK1 kinase | recombinant PLK1 kinase, TR-FRET peptide phosphorylation | inhibition, % at 10 µM | hit rate 0.53% among 97,000 | AID 619;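 active = inhibition of 50% or more in the single-concentration screen; inactive = inhibition below 50%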
Numbers stand for hits; - = inactive; . = no result given.

SMILES	Plk1 PBD FP	CYP2C9 act	CYP2C9 inh	CYP2C19 act	CYP2C19 inhib	PLK1 kinase inh
Cn1c2ccccc2c2c(C(=O)N3CCN(C(=O)c4ccco4)CC3)cn(C3CCCCC3)c(=O)c21	-	-	73.6	-	-	-
Cc1ccc(S(=O)(=O)NCCSc2nnnn2C)cc1	-	-	-	-	-	-
CN(C)CCNC(=O)c1cc2cc(Br)ccc2oc1=O	.	-	-	-	-	.
Cc1ccccc1Cn1ccc(NC(=O)c2cc3nc(-c4ccco4)cc(C(F)(F)F)n3n2)n1	-	-	57.6	-	50.3	-
CCOC(=O)c1ccc(NC(=S)NCC(O)c2ccccc2)cc1 (stereo not drawn)	-	-	-	-	-	-
Cc1ccc(C(=O)CSc2nnc(CNc3ccc(C)cc3C)o2)cc1	-	-	-	-	-	-
Cc1ccc2nc(NC3=NCN(C4CCCCC4)CN3)nc(C)c2c1	.	-	-	-	-	.
Cc1c(N=Cc2ccc[nH]2)c(=O)n(-c2ccccc2)n1C	-	-	-	-	-	-
COC(=O)c1cc(-c2ccc(OC)c(OC)c2)n[nH]1	-	-	-	-	55	-
O=C(CSc1ncn[nH]1)Nc1nc(-c2ccccc2)cs1	-	-	-	-	63.9	-
Cc1nc(C(=O)Nc2ccc(Cl)cc2Cl)nn1-c1cc(OC(C)C)c(Cl)cc1Cl	-	-	58	-	-	-
C=CCCCCCCCCc1nc(=S)[nH][nH]1	-	-	50	-	-	-
CC1(c2ccccc2)CC(C)(C)N2C(=O)C3(C(C#N)=C(N)Oc4cc(O)ccc43)c3cccc1c32 (stereo not drawn)	-	-	-	-	-	-
O=C(CSc1nnc(-c2ccco2)n1Cc1ccco1)NCc1cccs1	-	-	57	-	51	-
CCOC(=O)CSC1=Nc2ccccc2C2=NC(CC(=O)NCc3ccccc3)C(=O)N12 (stereo not drawn)	-	-	57	-	-	-
O=C(COC(=O)c1ccccc1C(=O)N1CCN(c2ccccc2)CC1)Nc1ccc(F)cc1	-	-	91	-	72	-
CSc1nc(-c2ccco2)nn1S(=O)(=O)c1ccccc1	-	2.1	-	-	83	-
COC(=O)c1cn(CCOc2ccccc2OC)c2ccccc12	-	.	.	.	.	-
COc1ccc2c(c1OC)C(=O)OC2CC(=O)c1ccc2c(c1)OCO2 (stereo not drawn)	-	-	-	-	55.7	-
CC1(C(=O)CSc2n[nH]c(-c3ccccc3Cl)n2)CCC(=O)O1 (stereo not drawn)	-	-	-	-	-	-
O=C(CSc1nc(-c2ccccc2)c(-c2ccccc2)[nH]1)NCc1ccco1	-	-	50.2	-	-	-
Oc1ccc(C(c2nnnn2C2CCCC2)N2CCc3ccccc3C2)cc1 (stereo not drawn)	-	-	81	-	94	-
CCN(CC)S(=O)(=O)c1ccc2[nH]cc(C(=O)NCCc3ccc(OC)c(OC)c3)c(=O)c2c1	-	-	60	-	57	-
CC(C)Cn1c(CCCNC(=O)c2ccc(F)cc2)nc2ccccc21	-	-	-	-	-	-
COc1ccc(-c2oc3ccccc3c(=O)c2OC(=O)c2ccc(C)cc2)cc1	-	-	88.6	-	84.0	-
SMILES	Plk1 PBD FP	CYP2C9 act	CYP2C9 inh	CYP2C19 act	CYP2C19 inhib	PLK1 kinase inh
CCN(C(=O)COc1ncnc2ccc(Br)cc12)C1CCS(=O)(=O)C1 (stereo not drawn)	-	-	-	-	-	-
CCCC1=C(C(=O)OCC)C(c2c(C)nn(-c3ccccc3)c2Cl)C(C#N)=C(N)O1 (stereo not drawn)	-	-	55	-	50	-
Cc1c(=O)n(OCc2ccccc2F)c2ccccc2[n+]1[O-]	-	-	-	-	-	-
CN(C)CCCN(C(=O)c1cccs1)c1nc(-c2ccccc2)cs1	-	-	74	-	92	-
N#Cc1ccc(Sc2nc3ccccc3[nH]2)cc1C#N	-	-	-	-	76	-
Cc1ccccc1NC(=O)NCCN1C(=O)C2C3C=CC(C3)C2C1=O (stereo not drawn)	-	-	-	-	50	-
O=C(COc1ccccc1)Nc1ccc(CSc2ccccc2)cc1	-	-	-	-	-	-
CCC(C)(C)n1nnnc1C(c1cc2cc(C)cc(C)c2[nH]c1=O)N1CCN(C(=O)c2ccco2)CC1 (stereo not drawn)	-	-	-	-	-	-
Cc1nn(-c2ccccc2)c2c1C1(C(=O)N(C(C)C)c3ccccc31)C(C#N)=C(N)O2 (stereo not drawn)	-	-	-	-	-	-
O=C(CC(=O)NN=C1CCCC1)NCCc1ccccc1	-	-	-	-	-	-
CSc1nc(C)cc(-n2ccc(=O)[nH]c2=O)n1	.	-	-	-	-	.
COC(=O)c1ccccc1NC(=O)CN(C1CCCCC1)S(C)(=O)=O	-	-	-	-	-	-
CC(=O)NCCC(=O)Nc1ccc(F)cc1C	-	-	-	-	-	-
COc1ccc(S(=O)(=O)N(Cc2cccs2)C2CCCC2)cc1	-	-	-	-	-	-
CCc1c(C)[nH]n(-c2ccc(Oc3ccccc3)c(S(=O)(=O)O)c2)c1=O	-	-	-	-	-	-
O=c1c2cc(N3CCOCC3)ccc2[nH]c(=S)n1Cc1ccc(Cl)cc1	-	-	57.9	-	-	-
CCCOC(=O)NC(CC)COC(=O)Nc1cccc(C)c1C (stereo not drawn)	-	-	-	-	71.6	-
O=C(CSc1ncnc2ccccc12)Nc1ccc2c(c1)OCO2	.	-	-	-	62	.
O=C1C2CC=C(Cl)CC2C(=O)N1CN(Cc1ccco1)CN1C(=O)C2CC=C(Cl)CC2C1=O (stereo not drawn)	-	-	-	-	-	-
COc1ccccc1NC(=O)COc1ccc(/C=N/NS(=O)(=O)c2ccc(C)cc2)cc1	-	-	-	-	-	-
Cc1ccc(C(=O)Nc2ccc3c(c2)OCO3)cc1S(=O)(=O)N1CCCC1	-	-	58.2	-	-	-
N#CCCN(Cc1cccnc1)S(=O)(=O)c1ccc(S(=O)(=O)NC2CCCCC2)cc1	-	-	-	-	59	-
CC(C)c1nc(SCC(=O)NCc2ccccc2)n[nH]1	-	-	-	-	54.2	-
CC(=O)Nc1ccc(NC2=CC(=O)CC(C)(C)C2)cc1	-	-	-	-	-	-
Clc1ccc2c(c1)C(c1cccs1)=NNC(c1cccnc1)=N2	-	-	67.8	-	-	-
SMILES	Plk1 PBD FP	CYP2C9 act	CYP2C9 inh	CYP2C19 act	CYP2C19 inhib	PLK1 kinase inh
COC(=O)C1C2C=CC3(CN(CC4CCCO4)C(=O)C13)O2 (stereo not drawn)	-	-	-	-	-	-
CC(=O)Nc1ccc(-c2nnc(SCC(=O)NCc3ccco3)n2C)cc1	-	-	-	-	-	-
O=C(NNc1cccc(Cl)n1)Nc1ccccc1	-	-	-	-	-	-
Cc1cccc(N2CC(C(=O)Nc3ccc4c(c3)OCO4)CC2=O)c1C (stereo not drawn)	-	-	-	-	-	-
Cc1nc(C(=O)Nc2cccc(Cl)c2)nn1-c1cc(OC(C)C)c(Cl)cc1Cl	-	-	70	-	62	-
CCOc1ccc(-n2nc3c(-n4ncc(C#N)c4N)nnc(C)c3c2C)cc1	-	.	.	.	.	-
